Screening data (PubChem)
TEAD-YAP block – TEAD-YAP interaction inhibition, primary screen, TEAD-YAP interaction inhibitor project, luminescence, HEK-TIYL cells; TEAD-Gal4/YAP UAS-luciferase luminescence; inhibition, % at 9.12 µM; hit rate 1.4% among 640,000; in the data active = inhibition above about 32%;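 also: 0% = median of test compound wells and 100% = reference inhibitor wells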
MITF primary – MITF inhibitors, primary screen, biochemical, AlphaScreen, human | hit rate 0.91% among 650,000 | inhibition, % at 2.6 µM | AID 1259374, 2018 | AlphaScreen MITF homodimerization, bead proximity signal | Microphthalmia-associated transcription factor (Homo sapiens), O75030; in the data active = inhibition above about 50%;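 also: 0% = vehicle wells with protein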
FBW7 activator – FBW7 E3 ligase activators, primary screen, biochemical, AlphaScreen, human | F-box/WD repeat-containing protein 7 (Homo sapiens), Q969H0 | AlphaScreen FBW7–phospho-cyclin E peptide binding, activator screen | normalized activity (activation), % at 26.1 µM | hit rate 0.13% among 650,000; in the data active = normalized activity above about 1.9%;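 also: purified mutant Fbw7 with reduced substrate affinity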
GPR151 ag – activators of human GPR151, primary screen, cell-based, PathHunter beta-arrestin, luminescence; PathHunter beta-arrestin GPR151 cells; AID 1508602, 2020; activation, % at 11.2 µM; hit rate 1% among 650,000; in the data active = activation above about 4.9%;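 also: 0% = median of compound wells and 100% = cells with positive control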
Target sequence (Q8TDV0 whole entry, looked up): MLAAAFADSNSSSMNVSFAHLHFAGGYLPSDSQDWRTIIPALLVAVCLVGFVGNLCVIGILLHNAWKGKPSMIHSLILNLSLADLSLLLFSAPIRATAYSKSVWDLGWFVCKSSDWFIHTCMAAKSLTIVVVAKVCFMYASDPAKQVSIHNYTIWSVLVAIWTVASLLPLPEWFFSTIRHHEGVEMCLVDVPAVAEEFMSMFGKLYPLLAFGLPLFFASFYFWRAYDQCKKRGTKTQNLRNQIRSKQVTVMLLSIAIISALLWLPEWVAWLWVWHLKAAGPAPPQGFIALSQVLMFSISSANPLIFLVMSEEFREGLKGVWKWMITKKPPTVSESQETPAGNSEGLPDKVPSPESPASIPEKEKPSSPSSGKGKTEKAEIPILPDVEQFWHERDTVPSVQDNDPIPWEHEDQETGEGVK
GPR151 confirm – GPR151 activators, triplicate retest, confirmation, cell-based, PathHunter beta-arrestin, luminescence. shares compounds with GPR151 ag. GPR151 PathHunter beta-arrestin cells, 90 min; % of EA-reagent control over plate median. activation, % at 11.2 µM. 6,700 tested, under 10 active;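 active = mean percent activation across replicates above the confirmation screen cutoff of 4.91%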
GPR119 counter – GPR119 activators in beta-arrestin cells, counter-screen for GPR151 activator project, cell-based, PathHunter beta-arrestin, luminescence, triplicate. shares compounds with GPR151 ag. 90 min; 0 = compound-well median, 100 = enzyme-acceptor control. activation, % at 11.2 µM. hit rate 0.3% among 6,700. AID 1508611, 2020;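 active = mean percent activation in the counterscreen above 29.09%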;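 also: counterscreen on off-target GPR119 to flag nonselective hits from the GPR151 activator screen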
The depositor's hits bear a star; ! = repeats disagree. An excerpt weighted towards active compounds, which were near 3.4% of everything screened.

CC(C)CC(=O)N1CCC(c2nc3c(nnn3Cc3cccc(F)c3)c(=O)[nH]2)CC1 was read as TEAD-YAP block 5.3, MITF primary 3.4, FBW7 activator 0.0, GPR151 ag 5.6*, GPR151 confirm 1.3 and GPR119 counter 7.0.
For O=C(NCC1CCCO1)c1c[nH]c2ccc(S(=O)(=O)N3CCC4(CC3)OCCO4)cc2c1=O (centres undefined) the results were TEAD-YAP block -18.5, MITF primary -3.9, FBW7 activator 0.1 and GPR151 ag 2.9.
For Cc1cccc(-c2nc(CCNC(=O)Cc3ccccc3)cs2)c1 the results were TEAD-YAP block -0.8, MITF primary -1.6, FBW7 activator -0.1, GPR151 ag 5.8*, GPR151 confirm 0.8 and GPR119 counter 5.0.
For Cc1nc2c(c(=O)[nH]1)CCN(C(=O)CSc1ncnc3ccccc13)C2 the results were TEAD-YAP block -27.3, MITF primary 1.9, FBW7 activator -0.1 and GPR151 ag -0.7.
Screening O=C(NCC1CCCN(C(=O)C2CCCC2)C1)c1ccc(F)cc1 (centres undefined) returned TEAD-YAP block 5.3, MITF primary -9.2, FBW7 activator 0.2, GPR151 ag 7.3*, GPR151 confirm 0.7 and GPR119 counter 1.8.
`Cc1cccc(NC(=O)c2cc(N3C(=O)CCC3=O)ccc2N2CCCCC2)c1` gave TEAD-YAP block 3.7, MITF primary -14.5, FBW7 activator -0.1, GPR151 ag 8.2*, GPR151 confirm 0.0 and GPR119 counter 8.5.
O=C1NN(c2ccccc2)C(=O)/C1=C\C=C\c1ccccc1Cl was read as TEAD-YAP block 11.5, MITF primary 9.1, FBW7 activator 0.0 and GPR151 ag 1.0.
For O=C(c1ccc(CN2C(=O)CCn3nccc32)cc1)N1CCOCC1 the results were TEAD-YAP block -1.9, MITF primary 1.2, FBW7 activator -0.2, GPR151 ag 7.2*, GPR151 confirm -0.1 and GPR119 counter -9.1.
For O=C(N/N=C/c1ccc([N+](=O)[O-])s1)c1cccc(Cn2cccn2)c1 the results were TEAD-YAP block -2.4, MITF primary 23.8, FBW7 activator 0.2 and GPR151 ag 3.2.
For CCOC(=O)[C@H](CCc1ccccc1)N[C@@H](C)C(=O)N1[C@H](C(=O)O)C[C@@H]2CCC[C@@H]21 the results were TEAD-YAP block 6.6, MITF primary -2.6, FBW7 activator -0.1, GPR151 ag 7.0*!, GPR151 confirm 1.6 and GPR119 counter 11.5.
For CCC(C)N(C)C(=O)c1cc2ccccc2c(-c2ccccc2Cl)n1 (centres undefined) the results were TEAD-YAP block -1.7, MITF primary 1.2, FBW7 activator 0.0, GPR151 ag 5.4*!, GPR151 confirm 0.5 and GPR119 counter 1.6.
`CC[n+]1c(I)ccc2cc(OC)ccc21` gave TEAD-YAP block -1.5, MITF primary -1.3, FBW7 activator -0.2 and GPR151 ag 1.7.
O=C(NC(c1ccccc1)c1ccccc1)C1CC2C=CC1C2 (centres undefined) was read as TEAD-YAP block -1.7, MITF primary -6.0, FBW7 activator -0.1 and GPR151 ag -1.2.
For COC(=O)Cn1c2cc(OC)c(OC)cc2c2nc(=O)cc(C)n21 the results were TEAD-YAP block 7.2, MITF primary 8.6, FBW7 activator -0.1, GPR151 ag 8.8*, GPR151 confirm 0.3 and GPR119 counter 3.2.
O=C(c1cc(-c2cccs2)[nH]n1)N1CCN(c2ccccc2F)CC1 was read as TEAD-YAP block -9.9, MITF primary -11.6, FBW7 activator 0.1 and GPR151 ag -0.1.
O=C(NCc1nnc2n1CCN(Cc1ccc(-c3ccccc3)cc1)CC2)C1CCOC1 (centres undefined) was read as TEAD-YAP block 4.0, MITF primary -17.1, FBW7 activator 0.1 and GPR151 ag -0.8.
Cc1ccc2sc(-c3ccc(NC(=O)c4ccc(Br)cc4)cc3)nc2c1 was read as TEAD-YAP block -5.5, MITF primary 11.6, FBW7 activator 0.0 and GPR151 ag 1.9.
For COc1ccc(Cc2nc(SCC(=O)Nc3cccc(C(=O)OC(C)C)c3)n[nH]2)cc1 the results were TEAD-YAP block -2.4, MITF primary 9.0, FBW7 activator 0.1, GPR151 ag 5.8*, GPR151 confirm -0.4 and GPR119 counter 0.8.
C=CCc1cc(/C=C2/C(=O)NC(=O)N(c3ccc(OCC)cc3)C2=O)ccc1O was read as TEAD-YAP block 8.4, MITF primary 16.0, FBW7 activator 0.2, GPR151 ag 9.3*, GPR151 confirm 0.6 and GPR119 counter -2.3.
CCOc1ccc(NC(=O)Cn2c(-n3nc(C)cc3C)nc(C)cc2=O)cc1 was read as TEAD-YAP block 13.6, MITF primary 10.3, FBW7 activator 0.2, GPR151 ag 9.1*, GPR151 confirm 0.8 and GPR119 counter 6.7.
`O=C1OC(c2ccc(-c3ccccc3)cc2)=N/C1=C\c1cccnc1` gave TEAD-YAP block 4.3, MITF primary 1.8, FBW7 activator 0.1, GPR151 ag 14.3*, GPR151 confirm -0.7 and GPR119 counter -5.0.
Screening COc1cc(Nc2ncc(C)c(NCc3cccnc3)n2)cc(OC)c1OC returned TEAD-YAP block -12.5, MITF primary 20.4, FBW7 activator 0.2 and GPR151 ag 1.9.
Cc1nnc2ccc(SCC(=O)N3CCN(Cc4ccc5c(c4)OCO5)CC3)nn12 was read as TEAD-YAP block -6.5, MITF primary 16.5, FBW7 activator 0.2, GPR151 ag 5.7*, GPR151 confirm 1.0 and GPR119 counter 5.1.
CN1CCC(N(C)Cc2cc([N+](=O)[O-])ccc2O)CC1 was read as TEAD-YAP block 1.7, MITF primary 10.5, FBW7 activator -0.2, GPR151 ag 6.0*, GPR151 confirm 0.5 and GPR119 counter 0.6.
`O=C(CCn1nc(-c2ccccc2)c2ccccc2c1=O)NCc1ccccc1` gave TEAD-YAP block -6.6, MITF primary 2.7, FBW7 activator -0.1, GPR151 ag 18.4*, GPR151 confirm 0.7 and GPR119 counter -0.9.
For CC1=C(C(=O)OC2CCCCC2)C(c2ccccc2OCc2ccccc2)C2=C(CC(c3ccccc3)CC2=O)N1 (centres undefined) the results were TEAD-YAP block 8.5, MITF primary -5.8, FBW7 activator 0.3 and GPR151 ag -0.3.
For Cc1cc(N)c2ccccc2[n+]1CCCCCCCCCCCCCC[n+]1c(C)cc(N)c2ccccc21 the results were TEAD-YAP block 84.3*, MITF primary -16.1, FBW7 activator 0.0, GPR151 ag 6.6*, GPR151 confirm 0.6 and GPR119 counter -6.4.
`CCc1ccc(N2C(=O)NC(=O)/C(=C/c3cc(OC)c(O)c(OC)c3)C2=O)cc1` gave TEAD-YAP block -1.0, MITF primary -12.1, FBW7 activator -0.1 and GPR151 ag 0.7.
`CCN(CC)C(=O)C1CCCN(c2nc(Nc3cc(OC)c(OC)c(OC)c3)c3ncn(C4CCCCC4)c3n2)C1` (centres undefined) gave TEAD-YAP block -13.2, MITF primary 17.1, FBW7 activator -0.4, GPR151 ag 12.5*, GPR151 confirm -0.5 and GPR119 counter -11.6.
